Measured values taken from PubChem BioAssay.
Where “and” joins values, the source holds several entries; their conditions need not be identical. Equal entries are not always repeated. Calls of active or inactive are those of the source.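 How the source made its calls, unless noted: active means compounds whose cell count with miR-34 switched on is under 0.7 times the count with it off; inactive means the rest.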 *1 amine or outer side, *2 acyl side, *3 side chain or, on linkers, in order; H or OH if unused. Where a SMILES comes first, the peptide text is derived from it. Bridges are numbered along the chain shown (N, C = ends). [ ]: non-standard residue; d: D form. The star is where a group is joined. ξ: configuration not given here. pTerphenylCO(4''-OnC5H11) = CCCCCOc1ccc(-c2ccc(-c3ccc(C(=O)*)cc3)cc2)cc1; ξOrn(4,5-diOH) = O=C(C(CC(O)C(O)N[*:3])N[*:1])[*:2]; ξhTyr(βξ-OH,γξ-OH) = NC(C(=O)O)C(O)C(O)c1ccc(O)cc1; ξPro(3ξ-OH,4ξ-Me) = CC1CNC(C(=O)O)C1O; Hyp = O=C(O)[CH]1C[CH](O)CN1

What was measured:
[1] = sensitizers of A549 cells to miR-34 induction, primary screen, imaging, A549 dox-inducible miR-34, nuclei and caspase counts (AID 1347080); settings: A549 miR-34 inducible, Hoechst nuclei count, 48 h
[2] = survival rescue of mitochondrial mutant cells in low glucose, primary screen, MELAS cybrids, Rieske KO mouse fibroblasts, CellTiter-Glo (AID 1508586;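 active means mean z-score across replicates of 1.96 or higher in either the MELAS or the Rieske mutant cell line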;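 further: z relative to plate mean and SD of compound and empty wells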)
[3] = stronger effect = lower value, cell number ratio, induced over uninduced
[4] = measured here: relative caspase fold change +Dox/-Dox
[5] = measured here: total cells with miR-34 induction, stronger effect = lower value
[6] = measured here: total cells without miR-34 induction
[7] = MELAS cybrid survival, CellTiter-Glo 48 h, stronger effect = higher value
[8] = Rieske KO mouse fibroblast survival, CellTiter-Glo 72 h
Further: test concentration not given here.

Structure (SMILES) | fold change [1, 3] | fold change [1, 4] | cell count [1, 5] | cell count [1, 6] | z-score [2, 7] | z-score [2, 8]
C=C1CCC(O)CC1=CC=C1CCC[C@]2(C)C(C(C)CCCC(C)C)CC[C@@H]12 (stereo partly drawn) | 0.915 (inactive) | 0.845 | 8000 | 8740 | -0.279 (inactive) | -0.0631
O=C(C=Cc1ccc(O)cc1)c1ccc(O)cc1O | 0.99 (inactive) | 0.784 | 8890 | 8980 | -0.337 (inactive) | 0.414
COc1cccc2c1C(=O)c1c(O)c3c(c(O)c1C2=O)C[C@@](O)(C(=O)CO)C[C@@H]3OC1CC(N)C(OC2CCCCO2)C(C)O1 (stereo partly drawn) | 1.07 (inactive) | 1.21 | 1240 | 1150 | 3.19 (active) | -0.724
COC1CC2CCC(C)[C@](O)(O2)C(=O)C(=O)N2CCCC[C@H]2C(=O)OC(C(C)CC2CCC(n3cnnn3)C(OC)C2)CC(=O)C(C)C=C(C)C(O)C(OC)C(=O)C(C)CC(C)C=CC=CC=C1C (stereo partly drawn) | 1.13 (inactive) | 0.353 | 5100 | 4500 | 3.99 (active) | 2.04
CC1CCN(CCC2CCCN2S(=O)(=O)c2cccc(O)c2)CC1 (stereo not drawn) | 0.96 (inactive) | 0.546 | 7750 | 8080 | -0.371 (inactive) | -0.0766
C=C1C(=O)OC2C=C(C)CCC=C(C)CCC12 (stereo not drawn) | 0.92 (inactive) | 0.847 | 7130 | 7760 | -0.398 (inactive) | -0.0875
O=C(O)C1OC(Oc2cc3oc(-c4ccccc4)cc(=O)c3c(O)c2O)C(O)C(O)C1O (stereo not drawn) | 0.916 (inactive) | 1.12 | 7800 | 8520 | -0.174 (inactive) | 0.279
CCOC(=O)C(CCc1ccccc1)NC1CSC(c2cccs2)CN(CC(=O)O)C1=O (stereo not drawn) | 1.05 (inactive) | 0.5 | 8260 | 7900 | -0.343 (inactive) | -0.0675
O=C(Oc1cc(S(=O)(=O)c2ccccc2)ccc1[N+](=O)[O-])c1ccc(Cl)cc1 | 0.897 (inactive) | 0.914 | 8540 | 9520 | -0.507 (inactive) | -2.16
COc1cc(O)cc(C2CC(=O)c3c(O)cc(OC4OC(CO)C(O)C(O)C4OC4OC(C)C(O)C(O)C4O)cc3O2)c1 (stereo not drawn) | 0.921 (inactive) | 0.443 | 8090 | 8790 | -0.19 (inactive) | -0.0453
Cc1cc2c(C(=O)NCC(C)c3ccccc3)c(O)c(O)cc2c(O)c1-c1c(C)cc2c(C(=O)NCC(C)c3ccccc3)c(O)c(O)cc2c1O (stereo not drawn) | 1.07 (inactive) | 0.503 | 2050 | 1910 | -0.836 (inactive) | -6.52
O=C(OC1C[N+]2(CCCOc3ccccc3)CCC1CC2)C(O)(c1cccs1)c1cccs1 (stereo not drawn) | 0.946 (inactive) | 1.31 | 8940 | 9450 | -0.202 (inactive) | -0.179
CC1C[C@@H]2[C@@H](C(O)C[C@@]3(C)[C@H]2CC[C@@]3(O)C(=O)CO)[C@@]2(C)C=CC(=O)C=C12 (stereo partly drawn) | 0.787 (inactive) | 1.42 | 5500 | 6980 | -0.489 (inactive) | -0.516
CCCCCOc1ccc(-c2ccc(-c3ccc(C(=O)NC4CC(O)C(O)NC(=O)C5C(O)C(C)CN5C(=O)C(C(C)O)NC(=O)C(C(O)C(O)c5ccc(O)cc5)NC(=O)C5CC(O)CN5C(=O)C(C(C)O)NC4=O)cc3)cc2)cc1 (stereo not drawn) ({pTerphenylCO(4''-OnC5H11)}-[ξOrn(4,5-diOH)]T[Hyp][ξhTyr(βξ-OH,γξ-OH)]T[ξPro(3ξ-OH,4ξ-Me)]; lactam 1-C; configuration not given here) | 0.963 (inactive) | 0.515 | 5590 | 5810 | 0.0456 (inactive) | -0.136
CCOc1ccc(Cc2cc(C3OC(CO)C(O)C(O)C3O)ccc2Cl)cc1 (stereo not drawn) | 0.916 (inactive) | 0.801 | 7650 | 8340 | 0.52 (inactive) | -0.097
O=C(CCCCCCC(=O)Nc1ccc(C2OC(CSc3nc(-c4ccccc4)c(-c4ccccc4)o3)CC(c3ccc(CO)cc3)O2)cc1)NO (stereo not drawn) | 0.92 (inactive) | 0.644 | 6200 | 6750 | -0.366 (inactive) | 1.07
NC1=N[C@@]2(c3cc(NC(=O)c4ccc(F)cn4)ccc3F)COC[C@@H]2CS1 | 0.902 (inactive) | 1.51 | 8500 | 9420 | -0.211 (inactive) | 0.113
CC(C)(C)NC(=O)C1CC[C@H]2[C@@H]3CC[C@H]4NC(=O)C=C[C@]4(C)[C@@H]3CC[C@]12C (stereo partly drawn) | 1.03 (inactive) | 1.3 | 8400 | 8170 | -0.417 (inactive) | 0.72
N#Cc1c(Oc2ccc(F)c(NC(=O)Cc3cccc(C(F)(F)F)c3)c2)ccc2nc(NC(=O)C3CC3)sc12 | 1.2 (inactive) | 0.284 | 2200 | 1840 | -0.453 (inactive) | 0.158
CCC(C)[C@H]1O[C@]2(CCC1C)CC1C[C@@H](CC=C(C)C(O[C@H]3CC(OC)C(O[C@H]4CC(OC)C(O)C(C)O4)C(C)O3)C(C)C=CC=C3CO[C@@H]4C(O)C(C)=C[C@H](C(=O)O1)[C@]34O)O2 (stereo partly drawn) | 1.18 (inactive) | 0.443 | 3750 | 3170 | -0.0305 (inactive) | 0.298
C=CC[N+]1(C2C[C@H]3[C@@H]4CC[C@H]5CC(O)C(N6CCOCC6)C[C@]5(C)[C@@H]4CC[C@]3(C)C2OC(C)=O)CCCC1 (stereo partly drawn) | 0.951 (inactive) | 0.974 | 8100 | 8520 | -0.403 (inactive) | 0.424
CCn1c(N)c(C(=O)NC)c(=O)c2ccc(C#C[C@@](C)(O)COC)nc21 | 0.913 (inactive) | 0.578 | 6630 | 7260 | -0.356 (inactive) | -0.157

Structure (SMILES) | fold change [1, 3] | fold change [1, 4] | cell count [1, 5] | cell count [1, 6] | z-score [2, 7] | z-score [2, 8]
Cc1ccc(C(=O)N(CCCN)C(c2nc3cc(Cl)ccc3c(=O)n2Cc2ccccc2)C(C)C)cc1 (stereo not drawn) | 0.993 (inactive) | 0.877 | 1340 | 1350 | 0.859 (inactive) | -0.608
COc1ccc(NS(=O)(=O)c2sc3ccc(Cl)cc3c2C)cc1N1CCNCC1 | 0.966 (inactive) | 0.423 | 7390 | 7650 | -0.345 (inactive) | -0.0807
CC(=O)Nc1ccc(NC(=S)NC(=O)c2ccc(C(C)(C)C)cc2)cc1 | 1 (inactive) and 1.05 (inactive) | 1.21 and 0.561 | 1820 and 1680 | 1820 and 1600 | -0.38 (inactive) | 0.0517
COC1CC2CCC(C)[C@@](O)(O2)C(=O)C(=O)N2CCCCC2C(=O)OC(C(C)CC2CCC(O)C(OC)C2)CC(=O)C(C)C=C(C)C(O)C(OC)C(=O)C(C)CC(C)C=CC=CC=C1C (stereo partly drawn) | 0.994 (inactive) | 1.19 | 4070 | 4090 | 0.132 | 2.33
O=S(=O)(c1ccccc1)c1cnc2c(N3CCNCC3)cccc2c1 | 0.946 (inactive) | 0.61 | 7690 | 8130 | -0.577 (inactive) | -0.0242
CC(CCC(=O)O)[C@H]1CC[C@H]2[C@@H]3C(O)C[C@@H]4CC(O)CC[C@]4(C)[C@@H]3CC[C@]12C (stereo partly drawn) | 0.91 (inactive) | 1.28 | 8880 | 9760 | -0.306 (inactive) | 0.756
C=CC1=C(C(=O)O)N2C(=O)[C@H](NC(=O)C(=NO)c3csc(N)n3)[C@H]2SC1 | 0.881 (inactive) | 1.23 | 7750 | 8790 | -0.382 (inactive) | 0.812
CC1OC(O)C(O)C(O)C1O (stereo not drawn) | 0.984 (inactive) | 1 | 7230 | 7350 | -0.0523 (inactive) | -0.0922
CC(NC(=O)Cc1cc(F)cc(F)c1)C(=O)NC1C(=O)N(C)c2ccccc2-c2ccccc21 (stereo not drawn) | 0.913 (inactive) | 0.674 | 8480 | 9280 | -0.38 (inactive) | 1.69
CC(C)(CO)c1cc2cc(NC(=O)C3(c4ccc5c(c4)OC(F)(F)O5)CC3)c(F)cc2n1CC(O)CO (stereo not drawn) | 0.912 (inactive) | 1.56 | 8420 | 9220 | -0.252 (inactive) | -0.139
Nc1ncn(C2CC(O)C(CO)O2)c(=O)n1 (stereo not drawn) | 0.936 (inactive) | 0.727 | 7530 | 8050 | -0.461 (inactive) | 0.644
Cc1cccc(C)c1OCC(=O)NC(Cc1ccccc1)C(O)CC(Cc1ccccc1)NC(=O)C(C(C)C)N1CCCNC1=O (stereo not drawn) | 1 (inactive) | 0.797 | 6290 | 6270 | -0.513 (inactive) | 0.0231
COc1ccc(CC2c3cc(OC)c(OC)cc3CC[N@+]2(C)CCC(=O)OCCCCCOC(=O)CC[N@@+]2(C)CCc3cc(OC)c(OC)cc3C2Cc2ccc(OC)c(OC)c2)cc1OC (stereo partly drawn) | 0.844 (inactive) | 1.36 | 7940 | 9400 | -0.391 (inactive) | 0.533
CC(C)N(CCCNC(=O)Nc1ccc(C(C)(C)C)cc1)CC1OC(n2ccc3c(N)ncnc32)C(O)C1O (stereo not drawn) | 0.885 (inactive) | 0.359 | 8440 | 9540 | -0.287 (inactive) | 0.555
Cn1c(=O)c(F)c(Nc2ccc(I)cc2F)c2c(=O)n(CC(O)CO)cnc21 (stereo not drawn) | 1.04 (inactive) | 0.57 | 3130 | 3010 | -0.414 (inactive) | -1.17
CCC1OC(=O)C(C)C(OC2C[C@@](C)(OC)C(O)C(C)O2)C(C)C(OC2OC(C)CC(N(C)C)C2O)[C@@](C)(O)CC(C)[C@@H]2NC(COCCOC)OC(C2C)[C@]1(C)O (stereo partly drawn) | 0.923 (inactive) | 0.895 | 8840 | 9580 | -0.208 (inactive) | -0.128
O=C1c2c(O)cccc2[C@H]([C@@H]2OC(CO)C(O)C(O)C2O)c2cc(CO)cc(O)c21 (stereo partly drawn) | 0.88 (inactive) | 0.843 | 8560 | 9720 | -0.344 (inactive) | -0.143
CCC(=O)NCCC1CCc2ccc3c(c21)CCO3 (stereo not drawn) | 0.931 (inactive) | 4.33 | 8720 | 9370 | -0.89 (inactive) | 0.046
CCOC1OC(=O)CC1NC(=O)C1CCCN1C(=O)C(NC(=O)c1ccc(N)c(Cl)c1)C(C)(C)C (stereo not drawn) | 0.983 (inactive) | 0.559 | 8140 | 8280 | -0.153 (inactive) | 0.0351
COc1cc(C2c3cc4c(cc3C(OC3OC5COC(c6cccs6)OC5C(O)C3O)C3COC(=O)[C@H]23)OCO4)cc(OC)c1O (stereo partly drawn) | 1.06 (inactive) | 0.936 | 1550 | 1460 | 0.486 (inactive) | 0.638
COc1ccc2cc1Oc1ccc(cc1)CC1c3cc(c(OC)cc3CCN1C)Oc1c(OC)c(OC)cc3c1C(C2)N(C)CC3 (stereo not drawn) | 0.908 (inactive) | 0.992 | 6590 | 7260 | -0.603 (inactive) | -0.273
